Measurements published in publication PMC4336329 (PLoS ONE, 2015).
About 14,000 (4.5%) of roughly 310,000 compounds showed an effect of 50% or more. The effect is printed as a negative number. This is one part of a sample in which strong results are shown more often than they occur.

target: human ether-à-go-go-related gene (hERG) potassium channel (human, UniProt Q12809); experiment: primary screen, population patch clamp on CHO cells stably expressing hERG; higher = less effect of the substance
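Note: peak tail current of the secondary pulse compared with the same well before compound.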

human ether-à-go-go-related gene (hERG) potassium channel, sequence (Q12809 whole entry, looked up): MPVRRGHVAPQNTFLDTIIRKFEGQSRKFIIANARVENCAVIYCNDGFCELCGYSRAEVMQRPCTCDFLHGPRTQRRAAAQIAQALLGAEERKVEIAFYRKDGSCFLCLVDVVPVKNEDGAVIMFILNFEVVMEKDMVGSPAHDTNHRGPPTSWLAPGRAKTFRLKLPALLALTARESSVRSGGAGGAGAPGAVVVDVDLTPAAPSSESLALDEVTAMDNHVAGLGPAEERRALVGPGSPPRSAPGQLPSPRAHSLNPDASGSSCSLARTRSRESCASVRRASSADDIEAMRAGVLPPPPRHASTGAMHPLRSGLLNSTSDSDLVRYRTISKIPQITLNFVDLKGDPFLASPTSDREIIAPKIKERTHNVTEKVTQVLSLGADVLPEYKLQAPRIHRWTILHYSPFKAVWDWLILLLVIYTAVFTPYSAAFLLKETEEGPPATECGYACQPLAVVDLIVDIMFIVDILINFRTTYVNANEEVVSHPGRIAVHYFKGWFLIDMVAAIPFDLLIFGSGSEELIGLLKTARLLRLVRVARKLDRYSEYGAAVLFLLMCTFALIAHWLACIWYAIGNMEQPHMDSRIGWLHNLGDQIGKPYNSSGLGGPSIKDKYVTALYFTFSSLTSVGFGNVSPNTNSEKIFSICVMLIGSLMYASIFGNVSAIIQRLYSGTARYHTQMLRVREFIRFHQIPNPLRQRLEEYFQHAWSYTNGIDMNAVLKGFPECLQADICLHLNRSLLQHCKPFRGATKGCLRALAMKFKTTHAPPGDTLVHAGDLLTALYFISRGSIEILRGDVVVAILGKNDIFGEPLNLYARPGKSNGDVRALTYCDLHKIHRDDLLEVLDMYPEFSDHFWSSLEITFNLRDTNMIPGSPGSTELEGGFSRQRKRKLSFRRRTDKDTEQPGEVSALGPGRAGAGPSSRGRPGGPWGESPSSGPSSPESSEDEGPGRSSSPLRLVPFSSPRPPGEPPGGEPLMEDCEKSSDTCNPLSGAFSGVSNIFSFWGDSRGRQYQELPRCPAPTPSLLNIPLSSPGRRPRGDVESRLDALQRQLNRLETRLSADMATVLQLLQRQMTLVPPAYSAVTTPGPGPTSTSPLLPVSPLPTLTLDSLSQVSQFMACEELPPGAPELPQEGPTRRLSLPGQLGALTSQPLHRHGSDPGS

| SMILES | hERG current change (%, negative = inhibition) at 10uM |
| --- | --- |
| O=C(Nc1ccc(F)cc1)C1CCN(c2ncnc3c2nc2n3CCCCC2)CC1 | -7.35% |
| O=C(c1ccncc1)N1c2ccccc2Sc2ccccc21 | 18.2% |
| O=c1cc(N2CCc3ccccc3C2)[nH]c(=O)n1-c1ccc(Cl)cc1 | 3.07% |
| CCC1CCCCN1CCCNC(=O)c1cn(CC)c2ccc(S(=O)(=O)N(C)C3CCCCC3)cc2c1=O (stereo not drawn) | -79.8% |
| O=C(c1ccco1)N1CCN(Cc2c(Cl)cccc2Cl)CC1 | -8.42% |
| C#Cc1ccc([C@@H]2C=C(C(=O)N3CCOCC3)O[C@H](OCCCCO)C2)cc1 | 17.3% |
| Cc1cc(C)cc(NC(=O)c2cc(C)nn2C)c1 | 0.0741% |
| COc1ccc(NC(=O)C2CCC(CNS(=O)(=O)c3csc(C(N)=O)c3)CC2)cc1OC (stereo not drawn) | 15.3% |
| COc1ccc(Cl)cc1NC(=O)CN(C)C(=O)CCNC(=O)c1ccccc1OC | -9.08% |
| Cc1nnc2n(c1=O)N=C(c1ccc(Cl)cc1)CS2 | 6.25% |
| COC(=O)c1sc2nc(CN3CCOCC3)nc(N3CCOCC3)c2c1C | 1.53% |
| COc1ccc(-c2cc(=O)oc3cc(OC(C)C(=O)NCCCn4ccnc4)ccc23)cc1 (stereo not drawn) | -50.8% |
| Cc1cc(C)nc(N(C#N)CC(=O)N2CCC(C(N)=O)CC2)n1 | 20.1% |
| CCc1nc(N=Nc2c(O)[nH]c3ccccc23)c2c3c(sc2n1)CCC3 | 13.7% |
| Cl.O=C(CN1CCN(C(=O)c2cccc(F)c2)CC1)NC1CCCCC1 | 2.39% |
| Cc1oc(-c2cccs2)nc1CN1CCC(C(=O)N2CCCC2)CC1 | -11.2% |
| CC(=O)Nc1ccc(S(=O)(=O)N2CCN(Cc3cccc([N+](=O)[O-])c3)CC2)cc1.O=C(O)C(=O)O | -3.41% |
| CN1CCN(c2ccc(NC(=O)c3ccc4c(c3)OCCO4)cc2Cl)CC1 | -81.2% |
| Oc1ccc(N2CCN(c3ncnc4sc5c(c34)CCC5)CC2)cc1 | -7.35% |
| O=c1oc2ccc(C#CC3(O)CCCCC3)cc2cc1-n1cc(C2(O)CCCCC2)nn1 | 24.7% |
| Cl.O=C(O)CCCCCNc1nc(-c2ccccc2)nc2ccccc12 | 3.35% |
| COc1ccc(-c2noc(CCC(=O)NCCN(C)Cc3ccccc3)n2)cc1 | -30.5% |
| c1cncc(-c2cn(C[C@H]3CC[C@@H]([C@@H]4CC[C@H](Cn5cc(-c6cccnc6)nn5)O4)O3)nn2)c1 | -58.5% |

| SMILES | hERG current change (%, negative = inhibition) at 10uM |
| --- | --- |
| Cc1cc(NCc2ccco2)nc(N2CCC(C(=O)NC3CCCCC3)CC2)n1 | -71.1% |
| CCCCCCc1nnc(N)s1 | -0.995% |
| Cn1c(NCc2cccc(Br)c2)nc2ccccc21 | -22.2% |
| Cc1cc(C(=O)Nc2sc(C)c(C)c2C#N)c(C)o1 | 20.6% |
| O=C(Oc1c(Br)cc(C(=S)N2CCOCC2)cc1Br)c1ccc(Cl)cc1 | 11.3% |
| CCOC(=O)C1(CCOc2ccccc2)CCN(C(=O)c2ccc(-n3cccn3)cc2)CC1 | -78.9% |
| O=C(N/N=C/c1ccc[nH]1)c1ccc(O)cc1 | 19.6% |
| Cc1cc(NC(=O)Cn2cnc3c(nnn3-c3cccc(F)c3)c2=O)no1 | 5.01% |
| Cc1cc(NC(=O)CCC(=O)N(CCC(C)C)C(C(=O)NC2CCCC2)c2ccccc2C)no1 (stereo not drawn) | -21.5% |
| Cc1cc(C(F)(F)F)nn1CC(=O)Nc1ccc2c(c1)OCO2 | -2.91% |
| CCOc1ccc2c(c1)C(N(CCN1CCOCC1)C(=O)Nc1ccccc1)CC(C)(C)O2 (stereo not drawn) | -19.1% |
| COc1ccc(OC)c(NC(=O)C(=O)NNC(=O)c2cccs2)c1 | 10.9% |
| COc1cccc(C=Nc2ccc(N3CCOCC3)cc2)c1O | 17.9% |
| CCN1CCN(P2(=O)C=C(c3ccccc3)OC(c3ccccc3)=C2)CC1 | -77.9% |
| CCN1CCN(c2ccc(S(=O)(=O)N3CCOCC3)cc2NC(=O)c2ccc(Cl)cc2Cl)CC1 | -38.4% |
| CCn1c(C2CC(=O)N(c3ccc(C)c(C)c3)C2)nc2ccccc21 (stereo not drawn) | -11.5% |
| O=C(O)CC(NC(=O)OCc1ccccc1)c1ccc(Br)cc1 (stereo not drawn) | 20.2% |
| COc1ccc(C2C3=C(CC(C)(C)CC3=O)Nc3c2c(=O)[nH]c(=O)n3Cc2ccccc2)cc1OC (stereo not drawn) | -3.11% |
| Cc1ccc(-c2nnc(OCCN3CCOCC3)c3ccccc23)cc1 | -43.4% |
| CN(CC(=O)Nc1ccc(OC(F)(F)F)cc1)C(=O)C1CCC1 | -1.21% |
| CCOC(=O)C1CCCCN1S(=O)(=O)c1cc2c(cc1C)NC(=O)CO2 (stereo not drawn) | -19.8% |
| O=C(NCC1CCN(C(=O)c2ccc([N+](=O)[O-])cc2)CC1)C(=O)Nc1ccccc1 | -36.8% |
